A number with no mark means an inactive call. Results filed as inconclusive are left out. Entries that show only a call come without a potency. Calls of active or inactive are those of the source. Unless noted, calls follow the shape of the full dose curve.
Columns and labels:
[1] = qHTS assay to identify small molecule agonists of the sonic hedgehog signaling (Shh) pathway (AID 1259368);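 also: NIH/3T3-derived 3T3Gli1-Luc cells carrying a stable Gli1-driven firefly luciferase reporter; series mostly up to about 92 µM; nearly all actives have a fitted effect of over 15% in size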
Procedure, shortened: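 Quantitative high-throughput format using a Gli1-driven firefly luciferase reporter line derived from NIH/3T3 cells. After a 24 hr compound treatment at 37 C and 5% CO2, luminescence reported Gli1 response element activity.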

[2] = qHTS assay to identify small molecule antagonists of the sonic hedgehog signaling (Shh) pathway (AID 1259369); also: nearly all actives have a fitted effect of over 45% in size
Procedure, shortened: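 Stable Gli1-Luc reporter NIH/3T3 clone; quantitative HTS in stimulated mode with conditioned medium. Luminescence measured after 24hr compound treatment at 37 C.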

[3] = qHTS assay to identify small molecule agonists of the androgen receptor (AR) signaling pathway in the presence of an antagonist - cell viability counter screen (AID 1259379; active = well fitted curve in the direction sought with a large enough effect in the repeat runs; an effect the other way counts as inactive or inconclusive;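 also: MDA-kb2 human breast cancer cells carrying an MMTV luciferase reporter; series mostly up to about 92 µM; nearly all actives have a fitted effect of over 25% in size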)
Procedure, shortened: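 Nilutamide-containing (3.0uM final) MDA-kb2 cultures, 3,000 cells/well, were treated with compounds across 15 concentrations. After 16 hr at 37C with no CO2, cell viability was determined by CellTiter-Fluor fluorescence in the luciferase assay wells.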

[4] = qHTS assay to identify small molecule agonists of the estrogen receptor beta (ER-beta) signaling pathway - cell viability counter screen (AID 1259380; active = well fitted curve in the direction sought with a large enough effect in the repeat runs; an effect the other way counts as inactive or inconclusive; also: nearly all actives have a fitted effect of over 30% in size)
Procedure, shortened: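 Steps: plate ER-beta-UAS-bla HEK293T cells, rest 6 hr; add compounds in DMSO; incubate 16 hr at 37C, 5% CO2; add FRET substrate 2 hr; add CellTiter-Glo, wait 30 min at room temperature; read luminescence.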

[5] = target: Androgen receptor (Homo sapiens) (UniProt P10275); assay: qHTS assay to identify small molecule agonists of the androgen receptor (AR) signaling pathway in the presence of an antagonist (AID 1259381); also: nearly all actives have a fitted effect of over 15% in size
Procedure, shortened: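 Reporter-gene luminescence from MDA-kb2 cells exposed 16hr at 37C (0% CO2) to 15-point compound titrations with 3.0uM final nilutamide as AR antagonist.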

[6] = qHTS assay to identify small molecule antagonists of the estrogen receptor beta (ER-beta) signaling pathway - cell viability counter screen (AID 1259382; active = well fitted curve in the direction sought with a large enough effect in the repeat runs; an effect the other way counts as inactive or inconclusive; also: series mostly up to about 92 µM; nearly all actives have a fitted effect of over 55% in size)
Procedure, shortened: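 Viability is scored by CellTiter-Glo luminescence (30 min, room temperature) in ER-beta-UAS-bla HEK293T wells already read for reporter fluorescence. Compound exposure lasts 16 hr at 37C alongside 1nM 17-beta-estradiol in charcoal-stripped serum medium.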

[7] = target: Estrogen receptor (Homo sapiens) (UniProt P03372); assay: qHTS assay to identify small molecule agonists of the estrogen receptor alpha (ER-alpha) signaling pathway in the presence of an antagonist (AID 1259383); also: top concentration of the series differs between compounds; nearly all actives have a fitted effect of over 15% in size
Procedure, shortened: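 Readout was ERE-driven luciferase luminescence in VM7Luc4E2 cells, which express full-length ER-alpha endogenously. Compounds were tested at 15 concentrations for 22hr alongside 10.0nM ICI-182,780 (final concentration).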

[8] = qHTS assay to identify small molecule agonists or antagonists of the thyroid stimulating hormone receptor (TSHR) signaling pathway - wild type cell line counter screen (AID 1259384)
Procedure, shortened: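 Wild-type Hek293 cells, 800/well, 18 h at 37C, then compound with Ro20-1724 for 30 min RT. cAMP by HTRF (cAMP-d2/anti-cAMP cryptate), 1 h RT, fluorescence read. 15 concentrations, triplicates.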

[9] = target: Thyrotropin receptor (Homo sapiens) (UniProt P16473); assay: qHTS assay to identify small molecule antagonists of the thyroid stimulating hormone receptor (TSHR) signaling pathway (AID 1259385); also: nearly all actives have a fitted effect of over 20% in size
Procedure, shortened: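 TSHR-HEK293 cells (800/well) plated 18 h, then compounds with Ro20-1724 and TSH at 1.5 ng/mL final, 30 min at room temperature. cAMP quantified by HTRF (cAMP-d2/anti-cAMP-cryptate, 1 h); 15 concentrations in triplicate.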

[10] = qHTS assay to identify small molecule agonists of the estrogen receptor alpha (ER-alpha) signaling pathway in the presence of an antagonist - cell viability counter screen (AID 1259386; active = well fitted curve in the direction sought with a large enough effect in the repeat runs; an effect the other way counts as inactive or inconclusive;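 also: series mostly up to about 92 µM; cells exposed to compounds for 22 h at 37 °C before the viability read; nearly all actives have a fitted effect of over 30% in size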)
Procedure, shortened: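 In this counter screen, compound effects on VM7Luc4E2 viability were tested in the presence of the antagonist ICI-182,780 at 10.0nM final. Compounds were dosed at 15 concentrations, exposure lasted 22hr, and the CellTiter-Fluor signal was read.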

[11] = target: Progesterone receptor (Homo sapiens) (UniProt P06401); assay: qHTS assay to identify small molecule antagonists of the progesterone receptor (PR) signaling pathway (AID 1346795; active = well fitted inhibition curve with a large enough effect in the signal ratio in the repeat runs, not every such curve was filed as active; the % refers to the signal ratio; also: potency is read from the fitted curve at half-maximal effect)
Procedure, shortened: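 PR-UAS-bla HEK293T cells carrying a UAS-driven beta-lactamase reporter were plated in medium with 2% charcoal-stripped FBS and rested 6 hr at 37C. Compounds were added with 1 nM R5020 (final) for 16 hr, then FRET substrate loaded 2 hr at room temperature.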

[12] = qHTS assay to identify small molecule antagonists of the progesterone receptor (PR) signaling pathway - cell viability counter screen (AID 1346798; active = well fitted curve in the direction sought with a large enough effect in the repeat runs; an effect the other way counts as inactive or inconclusive; also: series mostly up to about 92 µM; nearly all actives have a fitted effect of over 50% in size)
Procedure, shortened: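 PR-UAS-bla HEK293T cells in medium with 2% charcoal-stripped FBS were treated with compounds plus R5020 for 16 hr at 37C. Cell viability was then read by CellTiter-Glo luminescence after 30 min at room temperature in the same wells.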

[13] = qHTS assay to identify small molecule agonists of the progesterone receptor (PR) signaling pathway - cell viability counter screen (AID 1346799); also: nearly all actives have a fitted effect of over 45% in size
Procedure, shortened: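 PR-UAS-bla HEK293T cells, 3,000 per well in medium with 2% charcoal-stripped FBS, were preincubated 6 hr at 37C, then exposed to compounds for 16 hr; viability was read as CellTiter-Glo luminescence after 30 min at room temperature.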

[14] = qHTS assay to identify small molecule antagonists of the TGF-beta/Smad signaling pathway - cell viability counter screen (AID 1346824; active = well fitted curve in the direction sought with a large enough effect in the repeat runs; an effect the other way counts as inactive or inconclusive; also: nearly all actives have a fitted effect of over 50% in size)
Procedure, shortened: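 SBE-bla HEK 293T cells, incubated overnight, then compound plus 0.25 ng/mL TGF-beta1 (stock added) for 5 hr at 37 C. Viability was read in the same wells by CellTiter-Glo luminescence after 30 min at room temperature.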

[15] = qHTS assay to identify small molecule agonists of the TGF-beta/Smad signaling pathway - cell viability counter screen (AID 1346829; active = well fitted curve in the direction sought with a large enough effect in the repeat runs; an effect the other way counts as inactive or inconclusive; also: top concentration of the series differs between compounds; nearly all actives have a fitted effect of over 45% in size)
Procedure, shortened: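 HEK 293T SBE-bla line, 5 hr compound exposure at 37 C, multiplexed CellTiter-Glo viability read by luminescence.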

[16] = target: Estrogen receptor beta (Homo sapiens) (UniProt Q92731); assay: qHTS assay to identify small molecule agonists of the estrogen receptor beta (ER-beta) signaling pathway (AID 1259377; active = well fitted activation curve with a large enough effect in the signal ratio in the repeat runs, not every such curve was filed as active; the % refers to the signal ratio)
Procedure, shortened: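 ER-beta-UAS-bla HEK293T (GripTite) cells carrying a UAS-driven beta-lactamase reporter, in medium with 2% charcoal-stripped FBS, were exposed to compounds for 16 hr at 37C; LiveBLAzer B/G FRET substrate was then added and fluorescence read after 2 hours at room temperature.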

[17] = target: Progesterone receptor (Homo sapiens) (UniProt P06401); assay: qHTS assay to identify small molecule agonists of the progesterone receptor (PR) signaling pathway (AID 1346784); also: nearly all actives have a fitted effect of over 30% in size
Procedure, shortened: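 PR-UAS-bla HEK 293T cells carrying a UAS-driven beta-lactamase reporter were seeded in medium with 2% charcoal-stripped FBS, preincubated 6 hr at 37C, then exposed to compounds in DMSO for 16 hr; agonism was read by LiveBLAzer B/G FRET fluorescence.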

[18] = qHTS assay to identify small molecule agonists of the TGF-beta/Smad signaling pathway (AID 1346859; active = well fitted activation curve with a large enough effect in the signal ratio in the repeat runs, not every such curve was filed as active; the % refers to the signal ratio; also: series mostly up to about 77 µM)
Procedure, shortened: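 HEK 293T cells stably carrying a beta-lactamase reporter driven by the Smad binding element were seeded overnight, exposed to DMSO-dissolved compounds for 5 hr at 37 C, 5% CO2, then loaded with FRET substrate for 2 hr at room temperature.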

[19] = target: Thyrotropin-releasing hormone receptor (Homo sapiens) (UniProt P34981); assay: qHTS assay to identify small molecule antagonists of the thyrotropin-releasing hormone receptor (TRHR) signaling pathway (AID 1346877; active = well fitted inhibition curve with a large enough effect in the repeat runs, not every such curve was filed as active; also: series mostly up to about 51 µM)
Procedure, shortened: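 Kinetic fluorescence (3 min, 1 s resolution) following stimulation with TRH at 1 nM final; HEK293 cells bearing human TRHR; 5 min compound preincubation at RT; concentration-response over 15 points, triplicates.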

[20] = target: Estrogen receptor beta (Homo sapiens) (UniProt Q92731); assay: qHTS assay to identify small molecule antagonists of the estrogen receptor beta (ER-beta) signaling pathway (AID 1259378; active = well fitted inhibition curve with a large enough effect in the signal ratio in the repeat runs, not every such curve was filed as active; the % refers to the signal ratio)
Procedure, shortened: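 ER-beta-UAS-bla HEK293T cells in 2% charcoal-stripped FBS medium treated with compound plus 1nM final 17-beta-estradiol for 16 hr at 37C. Beta-lactamase reporter read by FRET substrate fluorescence after 2 hours at room temperature.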

Estrogen receptor (Homo sapiens), sequence (P03372 whole entry, looked up): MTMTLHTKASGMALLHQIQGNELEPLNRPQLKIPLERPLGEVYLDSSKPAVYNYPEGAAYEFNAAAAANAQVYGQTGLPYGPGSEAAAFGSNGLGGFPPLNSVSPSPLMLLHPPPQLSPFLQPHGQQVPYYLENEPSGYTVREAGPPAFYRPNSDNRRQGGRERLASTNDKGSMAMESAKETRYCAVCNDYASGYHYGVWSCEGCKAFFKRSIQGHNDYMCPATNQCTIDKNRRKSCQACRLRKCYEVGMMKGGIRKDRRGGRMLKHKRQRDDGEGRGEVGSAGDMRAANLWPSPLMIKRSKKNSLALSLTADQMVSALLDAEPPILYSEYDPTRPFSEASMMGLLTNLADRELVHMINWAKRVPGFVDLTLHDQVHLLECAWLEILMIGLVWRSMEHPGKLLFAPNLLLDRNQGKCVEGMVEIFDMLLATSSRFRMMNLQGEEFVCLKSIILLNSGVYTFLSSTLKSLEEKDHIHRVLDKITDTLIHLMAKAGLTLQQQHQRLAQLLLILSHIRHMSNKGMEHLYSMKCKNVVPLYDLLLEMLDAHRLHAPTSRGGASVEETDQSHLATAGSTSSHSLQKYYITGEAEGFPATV
Estrogen receptor beta (Homo sapiens), sequence (Q92731 whole entry, looked up): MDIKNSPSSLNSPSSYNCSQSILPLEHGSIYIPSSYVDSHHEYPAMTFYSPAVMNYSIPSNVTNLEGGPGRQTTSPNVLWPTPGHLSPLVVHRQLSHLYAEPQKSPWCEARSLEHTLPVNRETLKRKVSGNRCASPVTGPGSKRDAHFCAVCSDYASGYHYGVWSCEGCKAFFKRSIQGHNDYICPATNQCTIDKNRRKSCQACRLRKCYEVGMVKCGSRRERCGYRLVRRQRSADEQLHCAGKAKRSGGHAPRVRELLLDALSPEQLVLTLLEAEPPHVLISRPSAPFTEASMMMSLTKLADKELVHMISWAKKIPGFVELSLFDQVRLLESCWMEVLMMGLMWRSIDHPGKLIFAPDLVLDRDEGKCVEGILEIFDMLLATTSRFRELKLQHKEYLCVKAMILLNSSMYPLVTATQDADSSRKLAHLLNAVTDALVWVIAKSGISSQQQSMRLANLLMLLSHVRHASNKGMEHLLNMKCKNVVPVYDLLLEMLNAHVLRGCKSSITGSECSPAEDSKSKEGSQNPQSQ
Thyrotropin receptor (Homo sapiens), sequence (P16473 whole entry, looked up): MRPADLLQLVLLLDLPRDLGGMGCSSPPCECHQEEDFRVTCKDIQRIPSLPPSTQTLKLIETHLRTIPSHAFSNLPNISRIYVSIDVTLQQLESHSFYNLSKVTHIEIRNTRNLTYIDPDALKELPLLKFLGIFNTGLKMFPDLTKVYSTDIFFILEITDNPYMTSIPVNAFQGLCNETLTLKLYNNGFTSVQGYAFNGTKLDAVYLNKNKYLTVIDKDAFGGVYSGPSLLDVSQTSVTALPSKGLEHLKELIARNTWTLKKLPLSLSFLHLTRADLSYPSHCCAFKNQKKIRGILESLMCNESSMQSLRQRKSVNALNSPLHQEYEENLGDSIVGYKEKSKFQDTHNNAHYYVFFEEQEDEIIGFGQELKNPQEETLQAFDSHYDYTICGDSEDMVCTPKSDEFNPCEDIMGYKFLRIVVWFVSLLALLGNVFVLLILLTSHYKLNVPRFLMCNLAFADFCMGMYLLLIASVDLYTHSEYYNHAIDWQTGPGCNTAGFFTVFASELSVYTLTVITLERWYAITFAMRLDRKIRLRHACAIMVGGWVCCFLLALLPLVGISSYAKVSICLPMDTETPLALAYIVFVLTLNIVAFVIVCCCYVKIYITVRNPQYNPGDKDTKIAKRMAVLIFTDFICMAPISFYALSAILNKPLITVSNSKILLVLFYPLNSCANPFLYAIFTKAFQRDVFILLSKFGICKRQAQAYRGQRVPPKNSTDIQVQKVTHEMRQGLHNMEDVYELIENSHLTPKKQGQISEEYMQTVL
Androgen receptor (Homo sapiens), sequence (P10275 whole entry, looked up): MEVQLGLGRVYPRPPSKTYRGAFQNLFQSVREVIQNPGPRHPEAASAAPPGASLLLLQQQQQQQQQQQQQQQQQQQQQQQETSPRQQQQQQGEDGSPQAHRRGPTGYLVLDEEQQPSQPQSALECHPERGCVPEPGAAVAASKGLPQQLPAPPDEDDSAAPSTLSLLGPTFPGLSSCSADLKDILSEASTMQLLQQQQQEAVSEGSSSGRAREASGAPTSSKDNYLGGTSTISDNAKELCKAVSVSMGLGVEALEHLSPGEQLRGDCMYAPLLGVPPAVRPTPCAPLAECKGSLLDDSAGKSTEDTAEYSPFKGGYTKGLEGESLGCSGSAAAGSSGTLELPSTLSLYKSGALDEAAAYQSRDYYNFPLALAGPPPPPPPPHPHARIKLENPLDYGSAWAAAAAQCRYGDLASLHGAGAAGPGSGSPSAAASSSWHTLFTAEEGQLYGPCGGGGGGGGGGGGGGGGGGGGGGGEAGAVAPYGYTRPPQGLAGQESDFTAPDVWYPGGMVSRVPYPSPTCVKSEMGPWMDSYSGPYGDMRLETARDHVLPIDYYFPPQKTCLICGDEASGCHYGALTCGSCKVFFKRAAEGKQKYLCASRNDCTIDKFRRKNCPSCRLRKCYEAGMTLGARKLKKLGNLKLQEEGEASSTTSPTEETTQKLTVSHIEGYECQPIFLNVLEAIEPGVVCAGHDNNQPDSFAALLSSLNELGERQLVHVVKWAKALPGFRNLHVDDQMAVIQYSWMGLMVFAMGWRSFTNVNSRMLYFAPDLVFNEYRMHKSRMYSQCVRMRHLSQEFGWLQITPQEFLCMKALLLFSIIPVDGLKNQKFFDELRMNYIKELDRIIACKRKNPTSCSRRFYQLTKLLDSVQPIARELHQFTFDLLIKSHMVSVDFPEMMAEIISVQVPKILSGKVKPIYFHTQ
Thyrotropin-releasing hormone receptor (Homo sapiens), sequence (P34981 whole entry, looked up): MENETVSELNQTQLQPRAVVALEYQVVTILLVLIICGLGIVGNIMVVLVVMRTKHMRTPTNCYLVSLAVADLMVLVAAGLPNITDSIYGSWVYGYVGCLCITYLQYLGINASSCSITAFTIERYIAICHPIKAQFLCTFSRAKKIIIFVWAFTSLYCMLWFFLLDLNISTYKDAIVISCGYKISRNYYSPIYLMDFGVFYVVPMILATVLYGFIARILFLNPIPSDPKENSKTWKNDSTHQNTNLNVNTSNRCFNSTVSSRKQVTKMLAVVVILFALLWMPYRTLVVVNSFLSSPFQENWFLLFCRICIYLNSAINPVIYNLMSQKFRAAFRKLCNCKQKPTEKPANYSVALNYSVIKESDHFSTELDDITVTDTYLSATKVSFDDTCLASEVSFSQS
Progesterone receptor (Homo sapiens), sequence (P06401 whole entry, looked up): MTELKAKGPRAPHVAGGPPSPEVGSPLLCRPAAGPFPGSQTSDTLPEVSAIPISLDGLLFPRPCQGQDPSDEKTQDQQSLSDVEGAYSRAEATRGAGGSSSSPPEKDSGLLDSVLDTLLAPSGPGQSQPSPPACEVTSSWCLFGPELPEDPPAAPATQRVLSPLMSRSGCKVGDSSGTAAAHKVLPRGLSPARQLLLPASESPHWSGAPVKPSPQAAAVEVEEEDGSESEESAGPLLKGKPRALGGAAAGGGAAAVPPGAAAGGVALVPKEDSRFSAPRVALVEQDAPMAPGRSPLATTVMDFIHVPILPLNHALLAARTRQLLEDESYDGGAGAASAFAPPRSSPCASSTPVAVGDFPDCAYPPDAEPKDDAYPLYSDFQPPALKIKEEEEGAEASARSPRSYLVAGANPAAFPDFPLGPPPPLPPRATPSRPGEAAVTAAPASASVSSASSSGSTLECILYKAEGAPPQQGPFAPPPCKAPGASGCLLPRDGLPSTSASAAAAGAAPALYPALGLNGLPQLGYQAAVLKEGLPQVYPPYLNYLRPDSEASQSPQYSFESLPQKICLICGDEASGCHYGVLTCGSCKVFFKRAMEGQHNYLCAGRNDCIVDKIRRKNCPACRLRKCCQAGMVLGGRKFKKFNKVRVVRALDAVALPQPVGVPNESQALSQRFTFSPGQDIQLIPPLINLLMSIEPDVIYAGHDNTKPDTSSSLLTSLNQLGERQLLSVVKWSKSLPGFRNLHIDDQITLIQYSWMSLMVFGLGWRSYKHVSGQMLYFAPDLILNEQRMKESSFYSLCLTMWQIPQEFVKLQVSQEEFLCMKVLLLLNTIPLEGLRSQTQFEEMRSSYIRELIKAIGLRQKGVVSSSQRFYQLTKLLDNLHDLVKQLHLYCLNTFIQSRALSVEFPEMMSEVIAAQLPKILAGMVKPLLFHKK

Structure (SMILES): CCOC(=O)c1ncn2c1CN(C)C(=O)c1cc(F)ccc1-2
- outcome [1]: inactive
- Potency [2]: inactive
- Potency [3]: inactive
- Potency [4]: inactive
- Potency [5]: inactive
- outcome [6]: inactive
- outcome [7]: inactive
- outcome [8]: inactive
- outcome [9]: inactive
- Potency [10]: inactive
- Potency [11]: inactive
- Potency [12]: inactive
- Potency [13]: inactive
- outcome [14]: inactive
- outcome [15]: inactive

Structure (SMILES): COC(=O)[C@@H]1[C@H]2C[C@H]3c4[nH]c5ccccc5c4CCN3C[C@@H]2CC[C@@H]1O
- outcome [1]: inactive
- Potency [2]: inactive
- Potency [16]: inactive
- Potency [3]: inactive
- Potency [4]: inactive
- outcome [7]: inactive
- outcome [8]: inactive
- Potency [10]: inactive
- Potency [17]: inactive
- Potency [11]: inactive
- Potency [12]: inactive
- outcome [14]: inactive
- outcome [15]: inactive
- outcome [18]: inactive
- outcome [19]: inactive

Structure (SMILES): BrCc1cccc(Oc2ccccc2)c1
- outcome [1]: inactive
- Potency [2]: inactive
- outcome [20]: inactive
- Potency [3]: inactive
- Potency [4]: inactive
- Potency [5]: inactive
- outcome [6]: inactive
- outcome [8]: inactive
- outcome [9]: inactive
- Potency [17]: inactive
- Potency [12]: inactive
- Potency [13]: inactive
- outcome [14]: inactive
- outcome [15]: inactive
- outcome [19]: inactive

Structure (SMILES): CCOC(=O)/C=C/c1ccccc1
- outcome [1]: inactive
- Potency [2]: inactive
- Potency [3]: inactive
- Potency [4]: inactive
- outcome [6]: inactive
- outcome [7]: inactive
- outcome [8]: inactive
- outcome [9]: inactive
- Potency [10]: inactive
- Potency [17]: inactive
- Potency [11]: inactive
- Potency [12]: inactive
- Potency [13]: inactive
- outcome [14]: inactive
- outcome [15]: inactive
- outcome [19]: inactive

Structure (SMILES): CCCCOC(=O)c1ccccc1
- outcome [1]: inactive
- Potency [2]: inactive
- Potency [3]: inactive
- Potency [4]: inactive
- Potency [5]: inactive
- outcome [6]: inactive
- outcome [7]: inactive
- outcome [9]: inactive
- Potency [10]: inactive
- Potency [17]: inactive
- Potency [11]: inactive
- Potency [12]: inactive
- Potency [13]: inactive
- outcome [14]: inactive
- outcome [15]: inactive
- outcome [19]: inactive

Structure (SMILES): N[C@@H](COP(=O)(O)O)C(=O)O
- activity change [1]: -1.5% [at 18.9 µM]
- activity change, negative = inhibition [2]: 28.3% [at 19 µM]
- activation [16]: 0.272% [at 19 µM]
- activity change, negative = cytotoxicity [3]: -2.46% [at 19 µM]
- activity change, negative = cytotoxicity [4]: 5.8% [at 19 µM]
- activity change, negative = cytotoxicity [6]: 9.58% [at 19 µM]
- activity change, negative = inhibition [9]: -0.736% [at 19 µM]
- activity change, negative = cytotoxicity [10]: 0.187% [at 19 µM]
- activation [17]: 0.26% [at 19 µM]
- activity change, negative = inhibition [11]: 6.07% [at 18.9 µM]
- activity change, negative = cytotoxicity [12]: -0.532% [at 18.9 µM]
- activity change, negative = cytotoxicity [13]: 13.8% [at 19 µM]
- viability change, negative = cytotoxic [14]: -0.3% [at 15.8 µM]
- activity change, negative = cytotoxicity [15]: 0.5% [at 15.8 µM]
- activation [18]: -0.654% [at 15.8 µM]
- activity, negative = inhibition [19]: -1.81% [at 10.5 µM]

Structure (SMILES): CCOc1cc([N+](=O)[O-])c(OCC)cc1N1CCOCC1
- outcome [1]: inactive
- Potency [2]: inactive
- Potency [16]: inactive
- Potency [4]: inactive
- outcome [6]: inactive
- outcome [7]: inactive
- outcome [9]: inactive
- Potency [17]: inactive
- Potency [11]: 27.3 µM (active)
- Potency [12]: inactive
- Potency [13]: inactive
- outcome [14]: inactive
- outcome [15]: inactive
- outcome [19]: inactive

Structure (SMILES): CC(CO)c1ccccc1 (stereo not given)
- outcome [1]: inactive
- Potency [2]: inactive
- outcome [20]: inactive
- Potency [3]: inactive
- Potency [4]: inactive
- Potency [5]: inactive
- outcome [6]: inactive
- outcome [7]: inactive
- outcome [8]: inactive
- outcome [9]: inactive
- Potency [17]: inactive
- Potency [11]: inactive
- Potency [12]: inactive
- Potency [13]: inactive
- outcome [14]: inactive
- outcome [15]: inactive
- outcome [18]: inactive
- outcome [19]: inactive

Source: PubChem BioAssay (Tox21)
